TROY NFkB inh = blocks TROY-dependent signaling in reporter cells | Q293 LMP1-TROYcd NF-kB luciferase reporter, 4 h | inhibition, % at 10 µM | hit rate 0.98% among 360,000 | AID 1347056;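 active = compounds whose plate-normalised and pattern-corrected inhibition of the luciferase reporter signal at the single screening dose is 50% or more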
Peg3 promoter = reduces Peg3 promoter-driven luciferase expression in HeLa. inhibition, % at 20 µM. HeLa PEG-Prom luciferase reporter, luminescence, overnight. hit rate 1.7% among 360,000;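 active = inhibition of at least 50% at 20 µM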
CF NFkB inh = cystic fibrosis NF-kB activation inhibition | KKLEB NF-kB-GFP reporter, PAF-induced, GFP fluorescence overnight | inhibition, % at 5 µM | hit rate 0.86% among 360,000 | AID 588850;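 active = at least 50% inhibition at 5 µM, scaled per plate between neutral and stimulator controls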;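 note: PAF is a Pseudomonas aeruginosa culture filtrate used as stimulus; plate controls were PAF-stimulated DMSO wells for no effect and unstimulated DMSO wells for full effect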
TWEAK Fn14 block = inhibitors of TWEAK-Fn14 interaction signaling | TWEAK-stimulated Fn14 reporter cells, luciferase luminescence, 8 h | inhibition, % at 10 µM | hit rate 2% among 360,000 | AID 1159606; in the data active = inhibition above about 50%
KKLEB cytotox = reduces viability of KKLEB cystic fibrosis airway cells | activity change (cytotoxicity), % at 5 µM | hit rate 0.36% among 360,000 | KKLEB CF airway cells viability, ATPlite luminescence, overnight; stronger effect = lower value; cells stimulated with P. aeruginosa culture filtrate | AID 602141;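 active = corrected activity change at or below -50% at 5 µM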
HIF-2a inh = HIF-2a inhibition; hit rate 0.72% among 360,000; inhibition, % at 18.8 µM; 786-0 RCC cells HIF-2a reporter, luciferase luminescence, overnight;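 active = inhibition of the luminescence signal of 40% or more relative to plate controls, in a single-dose primary screen at 18.75 µM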
CF NFkB inh conf = confirmation of cystic fibrosis induced NF-kB inhibitors | shares compounds with CF NFkB inh | KKLEB CF airway cells, PAF-induced NF-kB-GFP fluorescence, overnight | inhibition, % at 5 µM | hit rate 64% among 1,300 | AID 602472; in the data active = inhibition above about 40%;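 note: stimulus PAF is a Pseudomonas aeruginosa filtrate and not platelet activating factor; plate controls were DMSO wells with stimulus for no effect and unstimulated DMSO wells for full effect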
* hit, by the source's call; nt = no result given. Hits are enriched below; roughly 4% of the tested compounds scored in any of these assays.

SMILES	TROY NFkB inh	Peg3 promoter	CF NFkB inh	TWEAK Fn14 block	KKLEB cytotox	HIF-2a inh	CF NFkB inh conf
Cc1noc(C)c1CSc1nc2ccccc2n1CCc1ccccc1	-17.1	3.8	-5.4	-6.1	8.5	-7.0	nt
COc1ccc(-c2ccc([C@H]3[C@@H]4C=CCC[C@@]4(C)C(=O)N3Cc3ccccc3)c(F)c2)cc1OC	10.3	10.0	53.0*	-23.4	-14.7	27.9	33.0
CC[C@@H]1CC=C[C@H]2[C@H]1C(=O)N(Cc1ccccc1)[C@H]2c1ccoc1	4.6	87.8*	59.2*	29.0	-18.7	32.3	13.0
Cc1ccc(S(=O)(=O)Oc2ccc(/C=N/NC(=O)c3nn(C)cc3[N+](=O)[O-])cc2)cc1	13.6	-50.2	51.0*	16.2	-34.0	1.4	-56.6
O=C(COC(=O)c1ccc(S(=O)(=O)N2CCCC2)cc1)Nc1ccccc1Cl	5.1	-11.0	13.9	9.0	1.4	5.4	nt
O=S(=O)(Nc1nnc(C2CCCCC2)s1)c1ccc(F)cc1	-23.9	11.1	1.2	-3.3	1.6	2.1	nt
CCC(CO)Oc1cc(NCc2ccc(Cl)cc2Cl)c2ncn(C(C)C)c2c1 (configuration not stated)	21.1	14.0	60.1*	17.6	-2.5	20.1	45.2*
CCCCN(C)C(=O)c1ccc(Nc2nc(C(N)Cc3ccc(C(F)(F)F)cc3)cs2)nc1 (configuration not stated)	18.5	96.4*	50.9*	2.8	-43.7	0.7	20.1
NC(=O)c1ccsc1NC(=O)c1ccc([N+](=O)[O-])o1	-14.4	47.1	59.0*	19.3	-28.6	-22.5	-15.4
COc1ccc(C2=Nn3c(nnc3-c3ccncc3)SC2)cc1	33.2	4.8	72.4*	45.6	-33.2	10.9	75.8*
O=C(OCCNc1nc(-c2ccccc2)nc2ccccc12)c1cccnc1	-1.1	21.1	-7.3	12.5	-6.1	11.4	nt
NC(=O)c1nc(-c2cccs2)nc2c1[nH]c(=O)n2-c1ccc(F)cc1	5.6	43.4	53.0*	-46.8	-41.9	5.9	1.9
CCOC(=O)c1[nH]c(C)c(C(=O)N2CCc3ccccc32)c1C	nt	-34.8	53.5*	46.7	-35.5	12.0	56.8*
O=C(O)c1sccc1S(=O)(=O)c1ccccc1	-41.3	-0.2	1.7	-12.1	8.3	2.6	nt
C[C@H]1COC(=O)[C@@H](Cc2ccc(F)cc2)C/C=C\C[C@@H](CC(=O)N[C@@H](CO)Cc2ccccc2)C(=O)N1	-0.9	-0.8	21.9	-4.0	12.1	3.3	nt
Cc1cc(C)nc(Sc2ncnc(N)c2[N+](=O)[O-])n1	8.4	26.5	63.0*	47.7	-12.0	17.9	63.1*
C=C1C(=O)O[C@@H]2[C@H]3O[C@]3(C)CC/C=C(\C)CC[C@@H]12	18.4	49.4	69.0*	39.0	23.4	19.4	77.2*
COc1cc(C(=O)c2cc3c(cc2C)OCO3)cc(OC)c1OC	-8.8	-71.3	57.6*	4.9	-18.6	5.1	82.5*
CS(=O)(=O)n1nc(OC(=O)c2cc(Br)ccc2Cl)cc1N	4.6	17.3	5.3	8.2	1.2	22.4	nt
COc1ccc(CCNC(=O)c2cc3c(=O)n4ccccc4nc3n(C3CCCCC3)c2=N)cc1OC	-6.2	33.8	12.6	-22.6	-1.3	6.6	nt
COC(=O)c1ccc(-c2ccc(OC)c([C@H]3[C@H]4C=CC[C@@H](C)[C@@H]4C(=O)N3Cc3ccccc3)c2)cc1	7.6	29.2	66.4*	-17.4	-12.3	23.6	52.7*
Nc1ncnc(Sc2ccc(Cl)cc2)c1[N+](=O)[O-]	-7.1	-7.3	64.0*	68.9*	-13.4	-20.1	61.8*
CCc1nnc(NC(=O)CCC(=O)NCc2ccc(C)cc2)s1	11.5	-0.9	-8.1	7.5	17.1	3.9	nt
O=C(Oc1ccc(OC(=O)N2CCCCC2)cc1)c1ccccc1	-46.6	-123.0	-6.1	-32.1	0.7	-98.1	nt
CC(=O)c1ccc(-c2ccc(C(=O)NCC(c3ccc(F)cc3)N3CCOCC3)o2)cc1 (configuration not stated)	-14.4	-38.2	-12.8	-24.6	-0.2	-35.2	nt
SMILES	TROY NFkB inh	Peg3 promoter	CF NFkB inh	TWEAK Fn14 block	KKLEB cytotox	HIF-2a inh	CF NFkB inh conf
CCOC(=O)c1c(S(=O)(=O)NCC(=O)N2CCN(c3ccccc3OC)CC2)c(C)n(C)c1C	0.6	5.5	2.9	-7.2	10.7	10.1	nt
CN(C(=O)COc1ccccc1C(=O)NCCOc1ccccc1)c1ccccc1	61.6*	106.3*	56.9*	87.7*	-25.6	-10.4	23.2
COc1ccc(/C=C/C(=O)c2cc(F)ccc2OC(=O)c2ccc(OC)c(OC)c2)cc1OC	-12.3	22.8	4.6	42.8	-4.6	1.7	nt
CCCCCc1cc(O)c2c(C)cc(=O)oc2c1	37.6	-9.0	74.5*	30.2	-7.8	-46.2	80.4*
COc1ccc(-c2cc(C(F)(F)F)nc(N3CCN(c4ccc(F)cc4)CC3)n2)cc1OC	-5.8	20.4	54.1*	-9.7	-33.5	2.8	41.1*
C/C(=N/NC(=O)c1cccs1)c1ccc(NC(=O)COc2ccc(Cl)cc2)cc1	-34.8	29.4	59.0*	-59.4	-41.1	-0.3	77.8*
Clc1cccc(Nc2ncnc3ccc(Br)cc23)c1	42.4	10.2	69.3*	63.1*	-41.0	22.7	58.5*
Cc1ccc(S(=O)(=O)N2CCOCC2)cc1NC(=O)Cn1cc(C(F)(F)F)cc(Cl)c1=O	44.5	-8.7	-3.3	-8.0	7.3	-1.7	nt
O=C(CN1C(=O)CCC1=O)Nc1nc(-c2nc3ccccc3s2)cs1	-6.1	-251.5	70.6*	82.8*	0.1	-260.2	91.8*
O=C(Nc1cccc(S(=O)(=O)N2CCCCC2)c1)Nc1ccc(Cl)cc1Cl	59.5*	51.7*	58.5*	83.3*	-46.5	-37.0	67.2*
Cc1noc(C)c1Cn1c(C)c(C(=O)NCc2ccc3c(c2)OCCO3)sc1=O	-0.9	8.3	0.7	-7.4	8.4	13.5	nt
COc1ccc(/C=N/NC(=O)c2cc3c(OC)ccc(OC)c3[nH]2)cc1O	-33.2	-2.5	12.4	6.1	-1.6	-8.2	nt
CC(=NNC(=S)N1CCN(c2ccccn2)CC1)c1ccccn1	-4.1	-7.0	-12.9	-4.0	13.0	-41.9	nt
CCCCc1nc(Cl)c(C#N)c2c1CSC(C)(C)C2	-0.5	4.5	15.7	1.7	-17.1	21.6	nt
O=C(Nc1ccccc1C(F)(F)F)c1cc2ccccc2o1	-71.7	-348.5	-0.3	-27.0	3.6	-290.1	nt
NC(CO)c1csc(Nc2ccc(C(F)(F)F)cn2)n1 (configuration not stated)	-7.7	-18.0	7.2	-10.1	4.6	-24.7	nt
CC(C)CNS(=O)(=O)c1ccc(CCC(=O)NCCc2ccccc2)cc1	3.5	18.3	11.7	4.1	-3.3	9.4	nt
CCN1CCN(Cc2ccc(NC(=O)c3ccc(C)c(NC(=O)C(=O)c4c[nH]c5ccccc45)c3)cc2C(F)(F)F)CC1	-23.8	96.8*	70.4*	-92.9	-9.6	11.3	70.8*
O=C(NNc1ncnc2c1cnn2-c1ccccc1)c1cccs1	-17.9	-29.1	-2.5	-8.4	1.9	-69.1	nt
CCOc1ccc(-c2onc(C(F)(F)F)c2-c2cscn2)c(O)c1	15.6	4.2	0.4	-1.6	9.6	-20.8	nt
